CHX counter = counter-screen hit for Shiga toxin inhibitors, cycloheximide. cell reporter, cycloheximide protein synthesis inhibition counterscreen. max response, %. actives 12% (n = 300,000). AID 2314; in the data active = max response mostly above about 13%, no sharp cut-off; inactive = mostly below about 14%; note: read at 38.3 µM for the half of the compounds with a filed dose; 0% is about no effect
LmPK inhibitor = LmPK (Leishmania mexicana) enzyme inhibition | Q27686 | purified LmPK, Kinase-Glo ATP luminescence, 1 h | Potency, µM (highest dose often 57.5 µM), without a hit: top-dose activity change, negative = inhibition, hits mostly inhibitors | actives 0.37% (n = 290,000) | AID 1721; note: potency is the fitted concentration of half-maximal effect; % is set by controls: 0 for no effect and ±100 for the full control effect
Target sequence (Q27686 whole entry, looked up): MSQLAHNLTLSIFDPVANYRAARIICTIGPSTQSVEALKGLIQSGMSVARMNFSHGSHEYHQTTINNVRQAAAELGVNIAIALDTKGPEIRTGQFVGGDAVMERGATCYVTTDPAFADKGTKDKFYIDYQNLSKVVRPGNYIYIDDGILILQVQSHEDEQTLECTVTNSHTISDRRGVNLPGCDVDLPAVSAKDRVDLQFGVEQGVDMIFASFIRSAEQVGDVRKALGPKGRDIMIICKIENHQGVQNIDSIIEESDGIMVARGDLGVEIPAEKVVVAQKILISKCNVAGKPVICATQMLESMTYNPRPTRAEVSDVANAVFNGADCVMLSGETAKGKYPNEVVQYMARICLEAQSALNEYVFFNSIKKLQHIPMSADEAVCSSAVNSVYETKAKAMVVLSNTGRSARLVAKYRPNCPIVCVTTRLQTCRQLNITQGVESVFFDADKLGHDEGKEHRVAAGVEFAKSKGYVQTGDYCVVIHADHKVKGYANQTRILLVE
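Purified LmPK (0.1 nM) with 0.5 mM PEP and 0.1 mM ADP in imidazole buffer pH 7.2 with MgCl2/KCl, 1 h at room temperature. ATP formed was read by luciferase luminescence and normalized to no-enzyme and uninhibited controls.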
Pf growth 48h = P. falciparum growth inhibition at 48 hours (one generation) | actives 5.9% (n = 310,000) | P. falciparum luciferase growth in erythrocytes, 48 h | Potency, µM (series often up to 28.7 µM), for inactives: top-dose activity change, negative = inhibition, most hits filed as inhibitors; note: potency is the fitted concentration of half-maximal effect; % is set by controls: 0 for no effect and ±100 for the full control effect
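Firefly luciferase activity from engineered P. falciparum reports growth; inhibitors lower the luminescent signal. Cultures contained 2% hematocrit erythrocytes at 0.1% final parasitemia.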
Pf growth 96h = P. falciparum growth inhibition at 96 hour, primary screen for plastid delayed-death inhibitors; actives 6.9% (n = 320,000); Potency, µM (titrated, usually from 28.7 µM), for inactives: top-dose activity change, negative = inhibition, most hits filed as inhibitors; P. falciparum luciferase reporter growth, 96 h; note: potency is the fitted concentration of half-maximal effect; % is set by controls: 0 for no effect and ±100 for the full control effect
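Erythrocytes infected with luciferase-expressing P. falciparum were dispensed at 2% hematocrit and 0.05% parasitemia (final), then incubated with compounds 96 hours at 37 C in 5% CO2. Luminescence after detection reagent addition reported growth.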
Shiga toxin inh = inhibitors of Shiga toxin in Vero cells. Vero cells, Shiga toxin protein synthesis inhibition reporter. inhibition, % at 38.7 µM. actives 9.2% (n = 290,000); in the data active = inhibition mostly above about 28%, no sharp cut-off; inactive = mostly below about 43%; note: 0% is about no effect
* marks the source's active call; other numbers are inactive results; ? = inconclusive; . = not tested or not shown; [ ] = remark or other dose. A selection: hits, their analogues and other compounds. The true share with any hit is near 22%. Unless noted, calls come from the whole dose curve; as a rule, active = well fitted inhibition curve with a large enough effect; inconclusive = small, poorly fitted or top-dose-only effect, or another doubt; inactive = no such curve, though single readings can be large or run the other way.

SMILES	CHX counter	LmPK inhibitor	Pf growth 48h	Pf growth 96h	Shiga toxin inh
CCN(c1ccc(NC(=O)CN2C(=O)NC3(CCOc4ccccc43)C2=O)cc1)C(C)C (configuration not stated)	11.5	0.9%	-4.6%	.	12.0
CC1c2ccsc2CCN1S(=O)(=O)c1cccs1 (configuration not stated)	0.5	-0.9%	8.6%	0.6%	-4.4
Cc1nn(C)c(C)c1S(=O)(=O)NCCc1ccc(Cl)cc1	-4.0	4.2%	-5.7%	4.5%	15.0
C=CCNC(=S)Nc1sc2c(c1C(=O)OCC)CCN(C(=O)OCC)C2	-0.7	-1.5%	13.1µM*	?	24.2
COc1cccc(C(=O)NCC(=O)N2CCN(c3ccc(C(F)(F)F)cn3)CC2)c1	.	.	?	-0.2%	.
Cc1ccc(/C=C2\SC(N3CCN(C(c4ccccc4)c4ccccc4)CC3)=NC2=O)o1	4.1	2.8%	5.86µM*	1.65µM*	-10.0
CCCOc1ccccc1OCC(=O)Nc1cc(Cl)ccc1-n1cncn1	.	.	11.7µM*	9.28µM*	.
Cc1ccccc1OCC(=O)NC1=NCCS1	29.2*	?	.	81.3%	31.9*
CC(=O)c1sc2nc(-c3cccs3)ccc2c1N	45.9*	-12.5%	.	217.4%	100.8*
COC(=O)c1sccc1NC(=S)Nc1ccc(F)cc1	-3.7	1.8%	2.2%	-14.4%	-11.2
COc1ccc2c(C)cc(SCC(=O)Nc3cccnc3Cl)nc2c1	4.0	-0.2%	-0.1%	-1.5%	-18.1
CS(=O)(=O)c1ccc2nc(NC(=O)c3ccccc3Cl)sc2c1	15.4*	-5.9%	9.4%	?	59.2*
Fc1cccc(C[n+]2csc3ccccc32)c1	2.4	0.5%	?	50.2%	9.1
Cc1nnsc1S(=O)c1ccc(Cl)c(Cl)c1 (configuration not stated)	-1.9	-0.8%	.	5.22µM*	2.2
O=C(c1cccs1)N1CCCN(c2ncnc3scc(-c4ccccc4)c23)CC1	-0.7	8.1%	5.86µM*	10.4µM*	12.3
Cc1ccc2c(COC(=O)c3ccccc3OC(F)F)cc(=O)oc2c1	26.2*	2.7%	4.2%	28.0%	47.4
CCc1ccc(N(CC(=O)NCc2ccco2)C(=O)CCC(=O)Nc2nccs2)cc1	-1.9	-3.4%	-19.3%	-24.9%	12.9
c1ccc(C[n+]2csc3ccccc32)cc1	14.3	1.1%	33.9%	31.7%	108.8*
Cc1cccc(CCNC(=O)c2nnc(Cc3ccc(Cl)cc3)o2)c1	-2.0	2.5%	12.0%	3.2%	-13.8
CSc1nc2ccc(NC(=O)c3ccccn3)cc2s1	37.8*	-29.1%	69.1%	69.9%	104.8*
Cn1c(SCc2ccccc2)nnc1-c1ccncc1	0.4	-0.4%	?	3.5%	-8.6
O=C1NC[C@H](c2ccccc2)N(CCc2cccc(F)c2)C1=O	-3.2	3.0%	0.2%	5.5%	-11.2
C=CCn1c(CSc2nc3ccccc3s2)nnc1SCC(=O)NCc1ccccc1	0.8	1.7%	.	10.4µM*	8.5
O=C1CC(=O)Nc2cc(S(=O)(=O)N3CCOc4ccc(Cl)cc43)ccc2N1	-5.4	-1.0%	29.8%	?	18.5
Cc1nc2cc(NC(=O)N3CCC(c4ccccc4)C3)ccc2n1C (configuration not stated)	27.4*	-1.9%	59.9%	.	98.7*
SMILES	CHX counter	LmPK inhibitor	Pf growth 48h	Pf growth 96h	Shiga toxin inh
CCCCOc1ccc(-c2nnn(CC(=O)NCCc3c[nH]c4ccccc34)n2)cc1	14.6*	5.3%	?	36.6%	25.1
Cc1cccc(Nc2ncc3c(n2)CC(c2ccco2)CC3=O)c1 (configuration not stated)	15.1*	6.2%	3.2%	31.6%	20.3
COc1ccc(Cl)cc1NC(=O)CN(C)C(=O)c1ccc(N2CCCCC2)c([N+](=O)[O-])c1	.	.	13.1µM*	?	.
Cc1cccc(C)c1NC(=O)/C(C#N)=C/c1ccsc1	-3.1	-2.5%	0.0%	?	-6.0
COc1ccc(Cn2c(=S)[nH]c3ccsc3c2=O)cc1	-3.2	?	16.1%	?	2.0
CC(C)C(NC(=O)c1ccc(C(C)(C)C)cc1)C(=O)NCC(c1ccccc1)N(C)C (configuration not stated)	4.9	-5.8%	?	?	1.5
Cc1ccc(-n2nnnc2SC(C)C(=O)Nc2ccccc2-c2ccccc2)cc1 (configuration not stated)	-1.4	1.8%	?	9.28µM*	-4.2
COc1ccc(-n2c(COc3ccc(C)cc3)n[nH]c2=S)cc1	-0.9	-12.0%	-10.6%	0.465µM*	-24.4
C=CCn1c(=O)c2ccc(C(=O)NCc3ccccc3)cc2n(Cc2ccc(C)cc2)c1=O	-2.6	-1.4%	26.5%	2.33µM*	-12.7
COc1ccc(NC(=S)N2CCN(C(c3ccccc3)c3ccccc3)CC2)c(OC)c1	-0.4	3.4%	5.22µM*	72.0%	-4.6
COc1ccccc1N1CCN(Cc2cc3c(cc2O)OCO3)CC1	-4.4	-3.8%	14.7µM*	-14.9%	-2.8
OC(CNCc1cccc(Br)c1)c1ccccc1 (configuration not stated)	2.4	-0.3%	3.7µM*	10.4µM*	-5.2
CCOC(=O)c1c(-c2ccc(C)o2)csc1NC(=O)CSc1nnnn1-c1ccccc1	5.6	-7.9%	?	.	14.1
Oc1ccc(Br)cc1/C=N/N1CCCCC1	52.4*	?	95.3%	148.1%	81.9*
CS(=O)(=O)c1cccc(-c2nnc(NC(=O)C3=COCCO3)o2)c1	.	.	?	0.1%	.
Cc1ccc(NC(=O)NCC(c2ccccc2)N(C)C)cc1 (configuration not stated)	35.1*	0.4%	.	10.1%	67.9*
CC1C(=O)Nc2ccccc2N1C(=O)c1ccc(F)cc1 (configuration not stated)	-2.5	-6.7%	2.6%	28.0%	-9.0

Bioassay records from PubChem BioAssay.
